SMN2 splice up: SMN2 splice variant enhancement | HEK293 SMN2-luciferase splicing reporter, luminescence, 30-36 h | Potency, µM (doses to about 46.1 µM), for inactives: top-dose activity change, positive = activation, most hits filed as activators | 210,000 tested, 2.8% active; further: % of control where 0% means no effect; nearly all actives have a fitted effect of over 55% in size
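HEK293 cells carry an SMN2 […]–luciferase reporter in which exon 7 inclusion puts luciferase in frame. Cells were plated 10-12 h before compound addition, then incubated 30-36 h at 37C. ONE-Glo luminescence was read; sodium butyrate at 4.5 mM final served as control.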
FLuc counter: inhibits or activates purified firefly luciferase, miR-21 counter-screen | P08659 | Potency, µM (series often up to 57.5 µM), for inactives: top-dose activity change, negative = inhibition, most hits filed as inhibitors | 360,000 tested, 6.9% active | purified FLuc, Km substrates, luminescence inhibition;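 further: plate controls were vehicle for no effect and reference inhibitor for full effect; nearly all actives have a fitted effect of over 55% in size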
Target sequence (P08659 whole entry, looked up): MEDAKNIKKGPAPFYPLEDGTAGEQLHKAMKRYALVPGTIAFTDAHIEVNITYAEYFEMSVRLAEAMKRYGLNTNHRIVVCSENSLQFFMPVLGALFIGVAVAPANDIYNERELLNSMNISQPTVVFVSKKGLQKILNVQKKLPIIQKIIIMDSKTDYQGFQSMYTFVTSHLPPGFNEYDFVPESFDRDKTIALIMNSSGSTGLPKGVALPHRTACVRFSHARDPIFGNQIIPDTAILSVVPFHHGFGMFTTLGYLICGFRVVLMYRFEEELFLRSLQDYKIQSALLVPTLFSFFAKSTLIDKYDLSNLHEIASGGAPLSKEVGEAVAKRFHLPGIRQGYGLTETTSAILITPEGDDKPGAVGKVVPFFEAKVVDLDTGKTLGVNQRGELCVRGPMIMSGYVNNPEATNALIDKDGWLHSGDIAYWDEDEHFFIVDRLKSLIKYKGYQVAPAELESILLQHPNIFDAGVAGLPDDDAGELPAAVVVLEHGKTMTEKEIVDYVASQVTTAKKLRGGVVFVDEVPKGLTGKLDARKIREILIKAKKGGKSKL
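Purified P. pyralis luciferase (10nM final) with 10uM D-luciferin and 10uM ATP (Km levels) in 50mM Tris acetate pH 7.5, 10mM Mg acetate, 0.01% Tween-20, 0.05% BSA; qHTS 6-point titration, ~60 µM downward; luminescence read.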
KinaseGlo FLuc: Kinase-Glo luciferase inhibition (counter-screen). Q27757. Kinase-Glo luciferase, ATP luminescence, 8 min. Potency, µM (highest dose often 38.3 µM), without a hit: at the highest dose activity change, negative = inhibition, hits mostly inhibitors. 200,000 tested, 0.28% active. AID 1379; further: on the % scale 0 is the no-effect control and ±100 the full control effect; nearly all actives have a fitted effect of over 60% in size
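Compounds were added to a substrate mix at pH 7.2 (50 mM imidazole, 10 uM ATP, within the enzyme's linear range), followed by Kinase-Glo detection reagent; luminescence was measured after 8 minutes at ambient temperature.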
ELG1 genotoxic: inducers of genotoxicity in HEK293T ELG1-luciferase cells; HEK293T ELG1-luciferase reporter, luminescence, 16 h; Potency, µM (highest dose often 46 µM), for the others: at the top dose activity change, positive = activation, hits mostly activators; 330,000 tested, 1.3% active; AID 504466; further: % of control where 0% means no effect; nearly all actives have a fitted effect of over 60% in size
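Screening used a luciferase reporter fused to human ELG1 in HEK293T cells. Luminescence was read on a CCD plate imager after 16 hr exposure and 30 min ONE-Glo incubation.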
NPC1 promoter act: activators of NPC1 promoter; 320,000 tested, 2.4% active; Potency, µM (doses to about 9.22 µM), inactives show at the highest dose activation, hits mostly activators; Huh7 NPC1 promoter luciferase reporter, 24 h; AID 485313; further: % of control where 0% means no effect; nearly all actives have a fitted effect of over 60% in size
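Huh7 reporter cells (NPC1 promoter driving luciferase) are dosed with compound for 24 h at 37 °C, 5% CO2; luciferase detection reagent is then added and luminescence measured after 10 min at ambient temperature.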
Rab9 prom act: activators of Rab9 promoter. Huh7 Rab9 promoter-luciferase reporter, luminescence, 24 h. Potency, µM (titrated, usually from 9.22 µM), without a hit: at the highest dose activation, negative = inhibition, actives largely listed as activators. 320,000 tested, 2.8% active. AID 485297; further: % of control where 0% means no effect; nearly all actives have a fitted effect of over 60% in size
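Huh7 cells stably carrying Rab9 promoter–luciferase reporter, plated 1500 cells/well, compound added after 2 h and incubated 24 h at 37 °C; luciferase luminescence then read after 10 min with detection reagent.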
An asterisk follows results filed as active; ? = inconclusive; . = no result shown; [ ] = another dose, or the depositor's remark. Sampled rows, rich in hits. Any-hit rate of the full collection: about 7.5%. The call rests on the fitted dose curve; in most records, active means well fitted curve in the direction sought with a large enough effect; inconclusive means small, poorly fitted or top-dose-only effect, or another doubt; inactive means no such curve, though single readings can be large; an effect the other way counts as inactive or inconclusive. Potency means the concentration at half of the fitted maximal effect.

SMILES	SMN2 splice up	FLuc counter	KinaseGlo FLuc	ELG1 genotoxic	NPC1 promoter act	Rab9 prom act
CC[N+]1(C)C2CCC1CC(OC(=O)[C@H]1CCC(C(=O)OC3CC4CCC(C3)[N+]4(C)CC)(c3ccccc3)c3ccccc31)C2 (stereo partly specified)	13%	.	.	.	.	.
COC(=O)c1ccc(C#Cc2ccccc2)o1	.	17µM*	.	14%	19%	17%
O=C(NC1CCCCC1)c1ccc(CSc2nc3cccnc3n2Cc2ccccc2F)cc1	.	-16%	.	.	.	.
O=C(O)CNC(=O)c1ccccc1	.	1%	-3%[39.9 µM]	-6%	2%	-7%
CCc1nc(SC)ncc1C(=O)NCc1cccc(Br)c1	.	1%	.	.	.	.
CCOC(=O)C(/C(N)=N/C(=O)Nc1ccccc1)=C(\C)O	-4%	6µM*	-8%	4%	6%	1%
COc1cc(/C=C/C(=O)OCC(=O)NC2CCCCCCC2)ccc1O	.	.	.	0%	.	.
CCN(CC(=O)N1CCCC1)S(=O)(=O)c1cc(C)ccc1OC	.	-1%	.	-1%	-3%	-1%
O=C(c1cc(-c2ccc(Br)cc2)nc2ccccc12)N1CCC1	.	17µM*	.	-9%	-1%	-7%
Cc1ccccc1-c1noc(N)c1C#N	-6%	-1%	-1%	4%	7%	1%
Cc1cc(C(=O)Nc2ccccn2)no1	11µM*	?	-9%	?	?	?
COc1ccc2[nH]c3c(NCc4ccco4)ncnc3c2c1	2%	9.5µM*	-6%	9%	?	4µM*
O=C(N/N=C/c1ccc([N+](=O)[O-])cc1)c1[nH]ncc1Br	11µM*	?	?	?	2µM*	1µM*
COc1cccc(CNC(=O)C(C)n2ncn3cccc3c2=O)c1OC (stereo unspecified)	.	6µM*	.	.	.	.
COc1ccccc1NC(=O)C(=O)c1cn(CC(=O)N2CCCC2)c2ccccc12	.	4.8µM*	.	13%	?	?
CCCN=C(C)c1c(-c2ccccc2)[nH]n(-c2nc3ccccc3s2)c1=O	-34%	?	20%	-12%	?	26%
CC(C)(CO)NC(=O)c1ccc2c(c1)C(=O)c1ccccc1-2	.	19µM*	.	23µM*	2.5µM*	?
Cc1nc2c(-c3ccc(Cl)cc3)cnn2c2c1CCC2	25%	?	3%	4%	?	?
NNc1nc(-c2ccccc2)cc(-c2ccc(Br)cc2)n1	.	?	.	-9%	-4%	-3%
COc1ccc(OC)c(CNC(=O)Cn2nc(C)c3nn(-c4ccc(Cl)cc4)c(C)c3c2=O)c1	.	4%	.	.	.	.
Cc1occc1C(=O)Nc1cccc([N+](=O)[O-])c1C	.	-3%	.	0%	-3%	13%
COc1cc2[nH]c(C(=O)Nc3ccc4c(c3)OCCO4)cc2c(OC)c1OC	.	8.5µM*	.	?	17%	14%
O=C(N/N=C/c1cc([N+](=O)[O-])ccc1O)C12CC3CC(CC(C3)C1)C2	-93%	?	3%	5%	1%	-6%
CCOc1cccc(C(=O)Nc2ccc3c(c2)OCCO3)c1	.	1.5µM*	.	2.3µM*	?	?
